The whole screen tested about 310,000 compounds, of which about 2,200 (0.71%) showed an effect of 50% or more. Effects have a minus sign here. What follows is part of a selection rich in strong results, with near analogues and random picks from the rest.
Molecular target: human ether-à-go-go-related gene (hERG) potassium channel (human, UniProt Q12809)
Assay: primary screen, population patch clamp on CHO cells stably expressing hERG; higher = less effect of the substance

Chain of human ether-à-go-go-related gene (hERG) potassium channel (Q12809 whole entry, looked up): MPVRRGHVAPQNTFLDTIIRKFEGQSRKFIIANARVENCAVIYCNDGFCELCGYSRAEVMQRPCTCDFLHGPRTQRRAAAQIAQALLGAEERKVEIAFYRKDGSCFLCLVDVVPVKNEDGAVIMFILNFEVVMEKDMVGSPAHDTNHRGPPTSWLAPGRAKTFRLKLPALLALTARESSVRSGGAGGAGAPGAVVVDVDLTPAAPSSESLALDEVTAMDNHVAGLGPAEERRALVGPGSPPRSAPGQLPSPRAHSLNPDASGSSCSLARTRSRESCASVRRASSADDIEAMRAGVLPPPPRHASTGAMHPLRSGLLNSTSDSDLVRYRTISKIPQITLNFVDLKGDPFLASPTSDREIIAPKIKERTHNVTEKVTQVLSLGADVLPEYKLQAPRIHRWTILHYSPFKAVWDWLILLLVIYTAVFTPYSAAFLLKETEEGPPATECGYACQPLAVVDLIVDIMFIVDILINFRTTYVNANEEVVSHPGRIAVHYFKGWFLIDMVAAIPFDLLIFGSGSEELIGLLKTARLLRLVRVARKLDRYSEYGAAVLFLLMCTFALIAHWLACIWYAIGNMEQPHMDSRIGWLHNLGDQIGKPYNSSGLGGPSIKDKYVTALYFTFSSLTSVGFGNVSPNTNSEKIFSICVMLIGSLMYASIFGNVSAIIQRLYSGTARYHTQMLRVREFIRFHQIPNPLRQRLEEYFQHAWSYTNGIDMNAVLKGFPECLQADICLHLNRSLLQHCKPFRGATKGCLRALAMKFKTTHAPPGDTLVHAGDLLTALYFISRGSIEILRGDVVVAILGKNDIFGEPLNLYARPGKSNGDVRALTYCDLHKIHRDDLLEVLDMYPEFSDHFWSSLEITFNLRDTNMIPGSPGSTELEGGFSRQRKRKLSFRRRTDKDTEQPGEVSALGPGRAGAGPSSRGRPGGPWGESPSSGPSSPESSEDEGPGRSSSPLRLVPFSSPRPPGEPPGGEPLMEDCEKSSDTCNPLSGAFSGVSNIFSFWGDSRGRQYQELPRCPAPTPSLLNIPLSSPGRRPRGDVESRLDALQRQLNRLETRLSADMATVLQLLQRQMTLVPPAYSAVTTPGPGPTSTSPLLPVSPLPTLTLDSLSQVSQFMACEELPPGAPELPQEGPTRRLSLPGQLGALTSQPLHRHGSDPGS

SMILES	hERG current change (%, negative = inhibition) at 1uM [%]
Cc1ccc(Cn2c(=N)c(C(=O)NC3CCCC3)cc3c(=O)n4ccccc4nc32)cc1	-73.4
COc1ccc(CCN=Cc2c(C)[nH]n(-c3ccc([N+](=O)[O-])cc3)c2=O)cc1OC	7
Cc1ccc(S(=O)(=O)N[C@@H](CC(C)C)C(=O)NCc2ccco2)cc1	3.58
c1csc(-c2nnc(NC3CCCCC3)c3ccccc23)c1	-40.8
CC(=O)N(c1ccccc1C)S(=O)(=O)c1ccc(Cl)cc1	10
COc1cc(O)c(C(CC(=O)N2CCCC(C)C2)c2ccc3c(c2)OCO3)c(OC)c1 (centres unmarked)	14.5
CNC(=O)c1ccccc1NC(=O)C1CC(=O)N(c2ccc(OC)cc2)C1 (centres unmarked)	9.77
CC(=O)c1cc(F)c(N2CCN(C(=O)COc3ccc(F)cc3)CC2)cc1C	-38.2
CC(C)C(OC(=O)c1cccs1)C(=O)NCc1ccco1 (centres unmarked)	12.2
CCOC(=O)c1cnc2c(OC)cccc2c1NCc1cccnc1	-68.1
CC(C)(C)OC(=O)NCCCCCc1nnc(SCC(=O)Nc2cccc(Cl)c2)o1	-1.82
CN(C(=O)CCN1C(=O)c2ccccc2C1=O)c1ccccc1	15.8
Clc1ccc2c(N3CCOCC3)ccnc2c1	0.204
COc1ccc(CN(C)CC(O)COC(c2ccc(OC)cc2)c2ccc(OC)cc2)cc1 (centres unmarked)	-80.8
CCN(CC)S(=O)(=O)c1cccc(-c2nnc(SCCOc3ccccc3)o2)c1	12.4
CS(=O)(=O)N(CC(=O)N1CCN(Cc2ccccc2)CC1)c1cccc(Cl)c1	-23
COc1ccc(CN2C3CCC2CC(NC(=O)c2cccc(F)c2)C3)cc1 (centres unmarked)	-81.1
O=C(CCC1COc2ccccc2O1)NCC1COc2ccccc2O1 (centres unmarked)	6.41
Cc1ccc(C(=O)N/C(=C\c2cccs2)C(=O)N2CCCCCC2)cc1	-19.3
COCCOc1cnn(-c2cc(Oc3ccc(C)cc3)ncn2)c(=O)c1Cl	7.88
O=C(NCCCN1CCOCC1)c1onc(CSc2ccccc2)c1C(=O)NCCCN1CCOCC1	14.7

SMILES	hERG current change (%, negative = inhibition) at 1uM [%]
CC(=O)c1cccc(OCC(O)CNCCc2ccc(Cl)cc2)c1 (centres unmarked)	10.6
CN1C(=O)c2oc3ccccc3c(=O)c2C1c1ccncc1 (centres unmarked)	5.81
CCOc1ccc(CN2CCN(Cc3nc(C(C)C)cs3)CC2CCO)cc1 (centres unmarked)	-85.5
O=C(Cn1nc(C(=O)O)c2ccccc2c1=O)Nc1ccc2c(c1)C(=O)c1ccccc1C2=O	6.96
O=C(c1ccc(C(F)(F)F)cc1)C1CCCN(C2CCSCC2)C1 (centres unmarked)	-64.4
Cc1ccc(S(=O)(=O)N2CCN(c3nc(CN4CCCC4)nc4sc(C)c(C)c34)CC2)cc1	-48.8
COc1ccccc1N(C)S(=O)(=O)c1ccc(Cl)c(C(=O)NC2=NCCS2)c1	21.6
Cc1ccc(CN2CCN(Cc3ccccn3)CC2CCO)cc1 (centres unmarked)	-5.1
O=C(CSc1nnc(-c2ccccc2)n1Cc1ccco1)NCc1ccc2c(c1)OCO2	-22.2
c1ccc(-n2nnnc2-n2ccnc2)cc1	2.97
OCCC1CN(Cc2cccn2-c2ncccn2)CCN1Cc1ccc(F)cc1 (centres unmarked)	-74.7
Cc1cccc(CN2CCN(Cc3cccc(-n4cccn4)c3)CC2CCO)n1 (centres unmarked)	-13.6
CCOC(=O)Cc1csc(NC(=O)c2ccc(OC)c(OC)c2)n1.Cl	-6.29
Cc1cccn2c(=O)c3cc(C(=O)NCCN4CCOCC4)c(=N)n(Cc4ccc(F)cc4)c3nc12	-13.3
Cc1ccc(Cl)cc1N1CCN(C(=O)CNC(=O)c2ccc(Br)o2)CC1	4.64
Nc1nc(CN2CCN(Cc3ccc4c(c3)OCO4)CC2)nc(Nc2ccccc2)n1	-77.4
CCCCNC(=O)CCCN1C(=O)c2cccnc2Sc2ccccc21	14.1
CC(=O)Nc1ccc2c(c1)nc(CCN1CCN(c3ccccn3)CC1)n2C	12
CCc1ccc(NC2=CC(=O)CC(c3ccco3)C2)cc1 (centres unmarked)	12.9
CCOC(=O)C1(CC2CCCCO2)CCN(Cc2cn[nH]c2-c2cccc(F)c2)CC1 (centres unmarked)	-27.2
CC(C)c1ccc(NC(=O)c2ccc(NC3=NC4CS(=O)(=O)CC4S3)cc2)cc1 (centres unmarked)	-0.0656

SMILES	hERG current change (%, negative = inhibition) at 1uM [%]
CCOC(=O)c1cnc2ccc(OC)cc2c1NCCc1ccc(OC)c(OC)c1	-69.5
CC1(C)CC(=O)C(C2c3ccccc3S(=O)(=O)c3ccccc32)C(=O)C1	16.3
CCc1cccc(C)c1NC(=O)CC1Oc2ccc(C)cc2NC1=O (centres unmarked)	11.9
CC(C)c1ccc(C(N)=S)cc1	7.86
CCOC(=O)c1oc2ccccc2c1CSc1nnnn1-c1ccc(C)cc1	5.36
COc1ccccc1OCC(=O)NCCS(=O)(=O)N1CCN(c2ccc(F)cc2)CC1	-3.49
CC(=O)c1cc2c(cc1NC(=O)CSc1nc3ccccc3[nH]1)OCO2	-2.99
OC(COc1ccc(Cl)cc1)CN1CCN(c2ccccn2)CC1 (centres unmarked)	-37.7
O=C(c1ccccc1)C1CCN(CC(=O)N2CCN(c3ccccc3)CC2)CC1	10.9
COc1cc(OC)cc(C(=O)N2CCN(Cc3ccccc3[N+](=O)[O-])CC2)c1.O=C(O)C(=O)O	-7.12
CC(=O)c1coc2ccc(OCC(=O)O)cc12	-0.294
Cc1cc2nc(-c3ccc(SCc4ccc(C(=O)O)cc4)nc3)[nH]c2cc1C	14.5
CN(Cc1ccc(-n2cccn2)cc1)Cc1cn(C)nc1-c1ccccc1F	-63.5
CCCCSc1nnc(-c2ccc(NC(=O)CCc3ccccc3)cc2)n1C	19.5
O=C(c1ccco1)N1CCN(C(=S)NCc2ccc(F)cc2)CC1	-3.27
O=C(CN1CCCCCC1)Nc1ccc(Br)cn1	3.88
OC(c1ccccc1)(c1ccc(Cl)cc1)C1CN2CCC1CC2 (centres unmarked)	-11.9
COc1ccc(S(=O)(=O)N2N=C(c3ccc(NS(C)(=O)=O)cc3)CC2c2ccco2)cc1 (centres unmarked)	-69.6
COC(=O)c1cc2sc(Cl)cc2n1CC(=O)Nc1ccc(OC)c(OC)c1OC	-58.5
COc1ccc(CN2CCCC(C(=O)c3ccc(Cl)cc3)C2)c(O)c1 (centres unmarked)	-21.3
Cc1cccc(S(=O)(=O)Nc2cccc3c2C(=O)c2ccccc2-3)c1	3.03

SMILES	hERG current change (%, negative = inhibition) at 1uM [%]
O=C(Nc1cccc(F)c1)N1CCN(C/C=C/c2ccccc2)CC1	-19.1
COc1ccc(CN2CCC(Oc3cc(C(=O)NC4CC4)ccc3OC)CC2)c(O)c1	-87.5
Nc1c(Cl)cc(C(=O)c2c3ccc([N+](=O)[O-])cc3[n+]([O-])n2CCC[NH3+])cc1Cl.O=C([O-])C(F)(F)F	1.56
CC(C)Cn1c(N2CCN(C(=O)c3cccs3)CC2)nc2ccccc21	-74.7
CC1CCN(CCOCCOc2ccc(Br)cc2Cl)CC1.O=C(O)C(=O)O	-52
COc1ccc(NC(=O)COc2ccc(C)cc2)c([N+](=O)[O-])c1	8.91
CCn1c(=N)n(CCOc2ccc(OC)cc2)c2ccccc21	-25.5
CCOC(=O)c1c(CSc2ccc(C)cc2)n(C)c2cc(Br)c(O)c(CN(C)C)c12.Cl.O	18
COc1ccc(S(=O)(=O)NCC(c2cccnc2)N2CCN(c3ccccc3)CC2)cc1C (centres unmarked)	-1.72
Cc1cc(NS(=O)(=O)c2ccc(NC(=O)COc3ccc(Cl)cc3Cl)cc2)no1	-0.394
CCCn1c(SCC(=O)Nc2cccc(F)c2)nc(O)cc1=O	9.12
CCOc1ccc(NC(=O)CN2CCN(CC(=O)Nc3ccc(F)cc3)CC2)cc1	-87.3
O=C(NNc1ccc(-c2csnn2)cc1)c1ccccc1C(F)(F)F	9.16
Nc1nc(N)c(N=Nc2ccc(C(=O)O)cc2)c(N)n1	8.04
O=[N+]([O-])c1ccc(NC(=S)N2CCN(c3ccc(F)cc3)CC2)cc1	13
N#Cc1c(N)n(CCc2ccc(F)cc2)c2nc3ccccc3nc12	19.9
COc1ccc(C2=NOC(C(=O)NCc3cccs3)C2)cc1 (centres unmarked)	21.3
COCCn1c(SCC(=O)NC2(C#N)CCCCC2)nc2ccccc2c1=O	-12.8
COCCn1c(SCC(=O)c2c[nH]c3ccccc23)nnc1-c1ccncc1	7.84
N#Cc1ccc(Cn2ccnc2C(=O)Nc2ccccc2)cc1	-86.8

From article PMC4336329 (PLoS ONE, 2015)
